Test results reported in PubChem BioAssay (NCI).
Compounds without any hit were thinned out: in the full panel of roughly 83,000, 20% have a hit.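 96-well plates, one dose, 48 hours. Percent growth reported; active if below 10.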 Values without a mark were called inactive. Calls of active or inactive are those of the source.

System: MDA-MB-468 breast
Experiment: NCI-60 one-dose screen, 48 h (100 = growth as untreated, 0 = no growth, -100 = all killed)
Settings: 10 µM unless noted

SMILES	growth
COc1ccc(/C=C(/C(=O)c2ccc(Cl)cc2)C(=O)C(F)(F)F)cc1	99.7%
CC1CC2C3CCC4=CC(=O)CCC4(C)C3CCC2(C)C1(O)C(=O)CO (configuration not stated)	115%
COc1ccc(/C=C\c2nc3ccccc3s2)cc1OP(=O)(O)O	12.4%
CCOc1ccccc1Cn1ccnc1CCc1c(Cl)c(O)cc(O)c1C(=O)OC	106%
CC1(C)CC[C@]23CC[C@]4(C)[C@H](CC[C@@H]5[C@@]6(C)C/C(=C/c7ccncc7)C(=O)C(C)(C)[C@@H]6CC[C@]54C)[C@H]2[C@H]1OC3=O	58.8% [100 µM]
Oc1ccc(Cl)cc1Cc1cc(Cl)cc(Cl)c1O	18.4%
CC(=O)c1c[nH]c2ccc(-c3ccnc(Nc4ccc(NC(=O)C5CCCC5)c(CN5CCOCC5)c4)n3)cc12	-53.9% (active)
CNCCCn1c2c(c3ccc([N+](=O)[O-])cc3c1=O)C(=O)c1cc(OC)cnc1-2	-39.5% (active)
COc1cc(CNC(=O)/C=C/C=C/c2ccc3c(c2)OCO3)ccc1OCc1cn(-c2ccc(Cl)c(Cl)c2)nn1	-68.1% (active)
COC(=O)CCCCN=Cc1c(O)c(O)c(C(C)C)c2cc(C)c(-c3c(C)cc4c(C(C)C)c(O)c(O)c(C=NCCCCC(=O)OC)c4c3O)c(O)c12	18.6%
CCOC(=O)c1c2c(cn1Cc1ccccc1)-c1oncc1CC2	105%
COc1ccc(C(O)c2cc3c(N)c(C(=O)Nc4cccc(Br)c4)sc3nc2C)cc1 (configuration not stated)	19.6%
